Out of some 2,500 compounds screened, about 1,100 (44%) were called active. The set was probably picked from earlier hits. The list shows a part of the results. Unmarked numbers belong to inactive results.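 The calls were made as follows: active = inhibition above 50% at 4 µM in the single-point screen; inactive = inhibition of 50% or less.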

The experiment is described as follows: TNF-a-driven NF-kB reporter inhibitors, primary screen, selectivity assay for NOD1/NOD2 signaling inhibitor project, cell-based, HEK293T NF-kB-Luc, luminescence (AID 1852). Particulars: TNF-a induced, 14 h, at 4 µM, active compounds read high.
Take `Oc1c(Cl)cc(Cl)cc1/C=C/c1ccc2cccc(O)c2n1`: the inhibition is 37.4%. As to `O=C(/C=C/c1ccco1)NCC1COc2ccccc2O1` (configuration not stated), the inhibition is -14.9%. In the case of `COC(=O)C1=C(C)N(c2ccc(F)cc2)/C(=C/c2ccc(O)cc2)C1=O`, the inhibition was -3%.

With `O=c1oc2ccccc2c(Nc2ccc(F)cc2)c1[N+](=O)[O-]`, the inhibition is -32.2%. Consider `Cc1ccc(NCC(=O)N/N=C\c2ccc([N+](=O)[O-])o2)cc1`, for which the inhibition was 35.7%. As to `Cc1cc(Nc2nc3ccccc3nc2Cl)n(-c2ccc([N+](=O)[O-])cc2)n1`, the inhibition was 28.5%.

For the compound `CC1=CC(C)(C)Nc2ccc(OC(=O)CN3C(=O)CCC3=O)cc21`, the inhibition was 86.9% (active). With `NS(=O)(=O)c1ccc(NC(=O)c2cc(Cl)ccc2Cl)cc1` the figure was 14.7%. With `O=C(CCl)N1N=C(c2ccco2)CC1c1cccs1` (configuration not stated), the inhibition is 56% (active). With `COc1ccc(NS(=O)(=O)c2ccc3c(c2)Cc2ccccc2-3)cn1`, the inhibition was 25.4%. As to `Cc1ccc(NC(=O)/C=C/c2ccc([N+](=O)[O-])s2)c(C)c1`, the inhibition was 100% (active).

Turning to `CN(Cc1ccccc1)S(=O)(=O)c1nnc(NC(=O)c2ccc(F)cc2)s1`, the inhibition is 74.3% (active).

In the case of `CC(=O)N(c1ccccc1Cl)S(=O)(=O)c1ccc(Cl)cc1`, the inhibition is 9.8%. As to `Oc1ccc(CCNc2ncnc3ccc(Cl)cc23)cc1`, the inhibition was 86.6% (active).

For `Cn1nccc1C(=O)N1CCN(c2ccccc2F)CC1`, the inhibition was -23.6%. With `Cc1nc(Nc2cnc(/C=C/c3cc(C(=O)Nc4cccc(C(F)(F)F)c4)ccc3C)cn2)cc(N2CCNCC2)n1` the figure was -21.5%; with `Cc1[nH]c2ccccc2c1C(=O)CCl`, 95.3% (active). Consider `Cc1nc(N)c(C#N)c(-c2cccnc2)c1-c1ccccc1`, for which the inhibition is 98.5% (active). Regarding `O=C(Cn1nc([N+](=O)[O-])nc1Br)NC(c1ccccc1)c1ccccc1`, the inhibition is -0.7%. With `CCOC(=O)c1sc(N2C(=O)C(O)=C(C(=O)c3ccco3)C2c2cccc([N+](=O)[O-])c2)nc1C` (configuration not stated) the figure was 23.8%. With `Cc1c(C(=O)Nc2nc3ccccc3[nH]2)oc2ccc(Br)cc12` the figure was 98.6% (active); with `Cc1csc(SCC(=O)Nc2cccc3nsnc23)n1`, 100% (active); with `CC(=O)NC(c1ccco1)c1ccc2cccnc2c1O` (configuration not stated), 26.6%. `Cc1ccc(C2=NN(C(=O)CCl)C(c3cccs3)C2)o1` (configuration not stated): the inhibition is 43.6%. Consider `CN1C(=O)/C(=C/c2ccccc2Cl)Sc2ccc(C(=O)N3CCCC3)cc21`, for which the inhibition is 89% (active).

As for `O=C(NCc1ccco1)c1sc(=S)n2c1[nH]c(=O)c1ccccc12`, the inhibition was 54.1% (active).

As to `COc1cc(/C=C2\SC(=N)N(c3ccc(F)cc3)C2=O)ccc1O`, the inhibition was 51.1% (active). As for `COC(CNC(=O)c1c[nH]c2ccc(S(=O)(=O)N3CCOCC3)cc2c1=O)OC`, the inhibition was 9.8%. In the case of `C=C(C(=O)c1ccccc1)C(C(=C)C(=O)c1ccccc1)c1ccc(OC)cc1`, the inhibition is 62.5% (active).

On to `Cc1ccc(NC(=O)Cc2cc(C(=O)O)c3ccccc3n2)c(C)c1`, for which the inhibition was 25.2%. For the compound `Cc1cc(NC(=O)/C=C/c2ccc(F)cc2)n(-c2nc3ccccc3[nH]2)n1`, the inhibition is -3.9%. `COc1cccc(/C=C/c2ccc3ccccc3n2)c1OC(C)=O`: the inhibition is -25.7%. For the compound `CC(C)(C)c1ccc(-c2noc(CCC(=O)NCc3ccco3)n2)cc1`, the inhibition is 44.3%.

`COc1cc(/C=C/c2ccc3cccc(O)c3n2)cc(Cl)c1OC`: the inhibition is -19.5%.

On to `O=C(N/N=C/c1c(O)ccc2ccccc12)c1cccnc1`, for which the inhibition is 101% (active).

In the case of `Cc1ccc(C)c(Oc2cc(NC(=O)CCCn3nc(C)c([N+](=O)[O-])c3C)cc([N+](=O)[O-])c2)c1`, the inhibition was -13.6%.

For the compound `C=CCn1c(O)c(N=NC(=S)Nc2ccc(OC)c(Cl)c2)c2ccccc21`, the inhibition was -34.6%. With `CCOc1ccc(/C=C/C(O)=C2/C(=O)N(C)C3(C)CC2c2ccccc2O3)cc1OC` (configuration not stated) the figure was 51.8% (active); with `O=C(NCc1ccccc1)C1CCCN1S(=O)(=O)c1ccc(F)cc1` (configuration not stated), 21.4%.

Regarding `COc1ccc(-n2nc(C#N)c(Cl)cc2=O)cc1`, the inhibition is 59.1% (active).

Turning to `Cc1cc(C=O)c(C)n1-c1ccc(N2CCCCC2)c([N+](=O)[O-])c1`, the inhibition was 47.6%. With `Cc1ccc(S(=O)(=O)Nc2cccc3cccnc23)cc1` the figure was 105% (active); with `CN(C)c1ccc(C(C(=O)NCc2ccccc2)N(Cc2ccco2)C(=O)c2snc(C(N)=O)c2N)cc1` (configuration not stated), 11.8%. `CCN1C/C(=C/c2cccc([N+](=O)[O-])c2)C(=O)/C(=C/c2cccc([N+](=O)[O-])c2)C1`: the inhibition is 106% (active). Regarding `N#CC(c1ccccc1)c1ccc2c(C(F)(F)F)cc(C(F)(F)F)nc2n1` (configuration not stated), the inhibition is 20.4%. As to `S=C(NNc1ccnc2cc(Cl)ccc12)Nc1ccc(Cl)cc1Cl`, the inhibition was 43.7%. Turning to `COc1ccc(-c2cnc(N)nc2-c2ccc(OC)cc2O)cc1`, the inhibition is 70.5% (active). For `O=S(=O)(Nc1nc2ccccc2nc1Nc1ccc(N2CCOCC2)cc1)c1cc(Cl)ccc1Cl`, the inhibition is 77% (active).

For `CC(=O)NC(c1ccc(C)cc1)c1cc(Cl)c2cccnc2c1O` (configuration not stated), the inhibition was 77.9% (active). Regarding `CC(=O)Nc1nnc(S(=O)(=O)N2CCN(c3ccc(Cl)cc3[N+](=O)[O-])CC2)s1`, the inhibition was -2.9%. Turning to `C/C(=N\NC(=O)C(C)Oc1ccc([N+](=O)[O-])cc1)c1ccccn1` (configuration not stated), the inhibition is 103% (active). With `O=C(Nc1ccc(Cl)c(Cl)c1)OCc1cnc(Cl)s1` the figure was -13.5%; with `Cc1ccccc1Nc1nc(N)nc(CCl)n1`, 24.8%; with `Cn1c(=O)c2c(nc(Oc3ccc4ccccc4c3)n2C)n(C)c1=O`, 40.5%. For the compound `O=C(CN1CCN(c2ccccn2)CC1)Nc1cccc(Br)c1`, the inhibition was 13.8%. `O=C(Nc1nnc(-c2ccco2)o1)c1ccc2ccccc2c1`: the inhibition is 77.9% (active). As for `COc1ccc(-n2c(C)c([N+](=O)[O-])c3ccc(O)c(CN4CCCCC4)c32)cc1`, the inhibition is 28.8%. Turning to `O=[N+]([O-])c1ccc(NC(=S)NCCc2ccc(Cl)cc2)cc1`, the inhibition was 87.9% (active). With `Cc1ccc(-n2ncc(Br)c(Br)c2=O)cc1` the figure was 105% (active). With `COc1ccccc1/C=C/C(=O)c1c2c(c(C)[nH]c1=O)CCCC2` the figure was 80.6% (active); with `COC(=O)c1scc(S(=O)(=O)C(C)C)c1N/N=C(\C#N)C(=O)c1ccc(Cl)cc1`, 27.4%; with `Cc1ccccc1OCc1nc2ccccc2c(=O)n1/N=C/c1cn[nH]c1-c1ccc(Br)cc1`, 3.5%.

By inhibition is commonly meant the relative decrease from the control value, in per cent.
